Reference: PubChem BioAssay (Tox21)
Results filed as inconclusive are left out. Calls of active or inactive are those of the source. The call rests on the fitted dose curve. Starred links: 1 amine or outer side, 2 acyl side, 3 side chain; linkers in the order of their positions; H or OH if unused. Positions of bridges follow the written chain, without caps; N, C: chain ends. Non-standard residues stand in square brackets, D forms with d. Residues, ends and D or L forms follow the SMILES beside them. *: point of attachment. X5 = NC1=N[C@@H]([C@H](N[*:1])C(=O)[*:2])C[C@H](O)N1; ΔAla(Z-3-ureido) = NC(=O)N/C=C(\N)C(=O)O; β3hOrn = NCCC[C@H](N)CC(=O)*; Orn = NCCC[C@H](N)C(=O)O; Dap = NC[C@H](N)C(=O)O; Mpa = O=C(O)CCS

Experiment: qHTS assay for small molecule agonists of the p53 signaling pathway (AID 651631); further: nearly all actives have a fitted effect of over 15% in size
Settings: HCT-116 p53RE-bla reporter, beta-lactamase FRET ratio, 16 h; series mostly up to 73.3 µM; activation: at the top concentration
How it was run: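 HCT-116 cells carrying a stable p53 response element–beta-lactamase reporter were plated, rested 5 h at 37 °C, then exposed to compound in DMSO for 16 h at 37 °C; reporter activity was read as FRET substrate fluorescence after 2 h at room temperature.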
On the % scale 0 is the no-effect control and ±100 the full control effect; potency means the concentration at half of the fitted maximal effect.

SMILES | activation | Potency
COCC1=C(C(=O)OC(C)OC(=O)OC(C)C)N2C(=O)[C@@H](NC(=O)/C(=N\OC)c3csc(N)n3)[C@H]2SC1 (some centres undefined) | -2.98% (inactive) | –
CO[C@@H]1[C@@H](O[C@@H]2O[C@H](C)[C@@H](O[C@H]3C[C@@](C)(O)[C@@H](OC(=O)CC(C)C)[C@H](C)O3)[C@H](N(C)C)[C@H]2O)[C@@H](CC=O)C[C@@H](C)[C@@H](O)/C=C/C=C/C[C@@H](C)OC(=O)C[C@H]1O | – | inactive
CC(=O)O[C@H]1C[C@@H]2CC[C@@H]3[C@H](CC[C@@]4(C)[C@H]3C[C@H](N3CC[N+](C)(C)CC3)[C@@H]4OC(C)=O)[C@@]2(C)C[C@@H]1N1CC[N+](C)(C)CC1 | -1.13% (inactive) | –
NCCC[C@H](N)CC(=O)N[C@H]1CNC(=O)[C@H]([C@H]2C[C@H](O)NC(N)=N2)NC(=O)/C(=C/NC(N)=O)NC(=O)[C@H](CO)NC(=O)[C@H](CO)NC1=O (β3hOrn-[Dap]SS[ΔAla(Z-3-ureido)][X5]; lactam 1-C) | 2.91% (inactive) | –
CCOc1ccc(C[C@H]2NC(=O)CCSSC[C@@H](C(=O)N3CCC[C@H]3C(=O)N[C@@H](CCCN)C(=O)NCC(N)=O)NC(=O)[C@H](CC(N)=O)NC(=O)[C@H]([C@@H](C)O)NC(=O)[C@H]([C@@H](C)CC)NC2=O)cc1 ([Mpa][dY](Et)ITNCP[Orn]G-NH2; disulfide 1-6) | -2.69% (inactive) | –
O=P(O)(O)C(O)(Cc1cnc2ccccn12)P(=O)(O)O | -3.1% (inactive) | –
OCC(O)COc1ccc(Cl)cc1 (centres undefined) | -2.68% (inactive) | –
CCCCCCCCCCCCCCCC(=O)OC[C@@H](NC(=O)C(Cl)Cl)[C@H](O)c1ccc([N+](=O)[O-])cc1 | -2.36% (inactive) | –
NC(=O)Oc1ccc(Cc2ccccc2)cc1 | -3.55% (inactive) | –
CCCC(CCC)C(N)=O | -2.3% (inactive) | –
CC1CC(OC(=O)C(O)c2ccccc2)CC(C)(C)C1 (centres undefined) | 2.63% (inactive) | –
OC(CN1CCCCC1)c1cc(-c2ccccc2)on1 (centres undefined) | -3.76% (inactive) | –
CCC(c1ccccc1)c1noc(CCN(CC)CC)n1 (centres undefined) | -2.47% (inactive) | –
O=S(O)CNc1ccc(S(=O)(=O)c2ccc(NCS(=O)O)cc2)cc1 | -2.91% (inactive) | –
C=CCN1CCCC1CNC(=O)c1cc(S(N)(=O)=O)cc(OC)c1OC (centres undefined) | -4.31% (inactive) | –
CCCCCCCCCCCCCCCCCC(=O)OCCO | -2.22% (inactive) | –
CCCCCCCCCCCCCCCCCCCCCC(=O)Nc1ccn([C@@H]2O[C@H](CO)[C@@H](O)[C@@H]2O)c(=O)n1 | – | 11.9 µM (active)
CCCCOC(=O)C(=O)Nc1cccc(-c2nn[nH]n2)c1 | -1.44% (inactive) | –
CCOC(=O)[C@H](CCc1ccccc1)N[C@H]1CCCN2CCC[C@@H](C(=O)O)N2C1=O | -1.71% (inactive) | –
CC(C)CN(C[C@@H](O)[C@H](Cc1ccccc1)NC(=O)O[C@@H]1CCOC1)S(=O)(=O)c1ccc(N)cc1 | -3.44% (inactive) | –

SMILES | activation | Potency
O.O=C([O-])CC([S-])C(=O)[O-].[Au+].[Na+].[Na+] (centres undefined) | -1.69% (inactive) | –
O=P(O)(O)C(Sc1ccc(Cl)cc1)P(=O)(O)O | 2.14% (inactive) | –
O=C(CCCN1CCC(C(=O)c2ccc(F)cc2)CC1)c1ccc(F)cc1 | 4.76% (inactive) | –
C[C@H]1C[C@H]2[C@@H]3CCC4=CC(=O)C=C[C@]4(C)[C@@]3(F)[C@@H](O)C[C@]2(C)[C@@]1(O)C(=O)CCl | -4.58% (inactive) | –
CC#CCC(C)[C@H](O)/C=C/[C@@H]1[C@H]2C/C(=C/CCCC(=O)O)C[C@H]2C[C@H]1O (some centres undefined) | -0.514% (inactive) | –
NCCC[C@H](N)C(=O)O | -2.68% (inactive) | –
CN1[C@@H]2CCC[C@H]1CC(NC(=O)c1nn(C)c3ccccc13)C2 (some centres undefined) | -2.67% (inactive) | –
CS(=O)(=O)NC(=O)CCC/C=C\C[C@H]1C(=O)C[C@@H](O)[C@@H]1/C=C/[C@H](O)COc1ccccc1 | -2.66% (inactive) | –
OC[C@@H](O)C(O)[C@H](O)CO | 3.61% (inactive) | –
N[C@@H](C(=O)N[C@@H]1C(=O)N2C(C(=O)O)=C(CSc3cn[nH]n3)CS[C@H]12)c1ccc(O)cc1 | -3.29% (inactive) | –
CC1(C)S[C@@H]2[C@H](NC(=O)Cc3ccccc3)C(=O)N2[C@H]1C(=O)O | 3.52% (inactive) | –
COC(=O)[C@H]1[C@H]2C[C@@H]3c4[nH]c5cc(OC)ccc5c4CCN3C[C@H]2C[C@@H](OC(=O)/C=C/c2cc(OC)c(OC)c(OC)c2)[C@@H]1OC | 6.21% [at 34.7 µM] (inactive) | –
Cn1nnnc1SCC1=C(C(=O)O)N2C(=O)[C@@H](NC(=O)[C@H](OC=O)c3ccccc3)[C@H]2SC1 | -2.41% (inactive) | –
CC(C)(C)CC(=O)OCC(=O)[C@@]12OC(C)(C)O[C@@H]1C[C@H]1[C@@H]3CCC4=CC(=O)C=C[C@]4(C)[C@@]3(F)[C@@H](O)C[C@@]12C | 4.06% (inactive) | –
COc1ccc2c(=O)c(C)c(-c3ccccc3)oc2c1CN(C)C | 4.49% (inactive) | –
CCOC(=O)COc1ccc2c(C)c(CCN(CC)CC)c(=O)oc2c1 | -1.6% (inactive) | –
O=C(O)[C@H](CC(=O)N1C[C@H]2CCCC[C@H]2C1)Cc1ccccc1 | -2.15% (inactive) | –
C=C1/C(=C\C=C2/CCC[C@]3(C)[C@@H]([C@H](C)OCCC(C)(C)O)CC[C@@H]23)C[C@@H](O)C[C@@H]1O | – | 11.9 µM (active)
N=C(N)c1ccc(OCCCOc2ccc(C(=N)N)cc2Br)c(Br)c1 | 9.04% (inactive) | –
